Records with an inconclusive call do not appear. The source made the active and inactive calls. The call rests on the fitted dose curve; in most records, active means well fitted curve in the direction sought with a large enough effect; inconclusive means small, poorly fitted or top-dose-only effect, or effect the other way, or another doubt; inactive means no such curve, though single readings can be large or run the other way.
Assay: Secondary Assay for lipid storage modulators: AML12 cell LDSA assay for probe SAR
Details: AML12 lipid droplet accumulation, BODIPY 493/503 imaging, oleate; series mostly up to 46.1 µM; activity change, negative = inhibition: at the top concentration
Description: NIH Molecular Libraries Probe Production Centers Network [MLPCN] NIH Chemical Genomics Center [NCGC] MLPCN Grant: 1 R03 MH085686-01 Assay Submitter (PI): Beller, Mathias; Max-Planck-Institut fur Biophysikalische Chemie NCGC Assay Overview: Storing lipids as a reservoir for energy or the anabolism of elementary metabolites is a common feature of probably all cells and is conserved from bacteria to humans. The universal cellular lipid storage organelle is the so-called lipid storage droplet (LD). Although ubiquitous, LDs share a simple structure composed of a hydrophobic core that harbors the storage lipids, which is shielded by a droplet-specific phospholipid monolayer to which proteins are attached. The current model of LD biogenesis involves an incorporation of the lipid core into the membrane leaflets of the endoplasmic reticulum (ER) followed by a subsequent budding-like maturation of a LD, which ultimately pinches off. Once released, LD volume can increase by localized lipogenesis or fusion of existing droplet. Storage lipids are re-mobilized enzymatically by lipase activity. Lipase regulation in the adipocyte is heavily studied and involves multiple components including catecholamine signaling, the LD-associated proteins Perilipin and comparative gene identification (CGI-58) and at least two lipases named hormone sensitive lipase (HSL) and adipocyte triglyceride lipase (ATGL). LD regulation outside of the adipocyte is poorly understood and only few components are known. However, there is an urgent need to learn more about ectopic fat depots as mislocalized storage of lipids, for example in the liver or muscle, is an eminent health problem associated with insulin resistance or the metabolic syndrome.
NCGC Assay Protocol Summary: The assay was performed with AML12 cells, using an oleic acid feeding protocol similar to the S3 assay. We dispensed 4 uL of cells to give 700 cells/well into Greiner bio-one 1,536-well plates (black walled, clear bottom). Triacsin C (Sigma-Aldrich T-4540), an inhibitor of long-chain fatty acyl CoA synthetase that blocks synthesis of triglycerides, was used as a positive control for lipid under-storage using a final concentration of 20 uM. The orexin antagonist, SB408124 - previously identified to stimulate lipid over-storage, was used as a positive control for lipid over-storage using a final concentration of 20 uM. A total of 23 nL of compound solution of different concentrations were transferred to the assay plates using a Kalypsys pin tool equipped with a 1,536-pin array containing 10-nL slotted pins (FP1S10, 0.457-mm diameter, 50.8 mm long; V&P Scientific). One microliter of oleic acid was added (400 uM final concentration), and the plate was lidded with stainless steel rubber gasket lined lids containing pinholes. After 18-24 h incubation at […] and 95% humidity, 4 uL of the dyes BODIPY 493/503 (Molecular Probes) and the Cell Tracker Red CMTPX dye (Molecular Probes) were added to the wells to stain lipid droplets and enumerate cell number, respectively. Fluorescence was detected by excitation of the fluorophores with a 488-nm laser on an Acumen Explorer (TTP Lab Tech). The total intensity in channel 2 (500-530 nm) reflected lipid droplet accumulation. Cells were detected using channel 3 (575-640 nm) with 5-um width and 100-um depth filters. The ratio of the number of objects in PMT channel 2 over the number of objects in PMT channel 3 was also calculated. Percent activity was computed relative to an internal control (100% inhibited lipid droplet deposition due to the presence of 20 uM Triacsin C), which was added to 32 wells/plate.

Activity change, negative = inhibition, inactive:
Cc1ccc(CC(=O)Nc2nc(-c3cccs3)cs2)cc1 -12.9%
O=C(NC1CCCc2c1cnn2-c1ccc(F)cc1F)c1ccncc1 (centres undefined) -15.8%
O=C(NC1CCCc2c1cnn2-c1ccc(F)cc1F)c1ccn[nH]1 (centres undefined) -31.6%
O=C(Cc1cccs1)Nc1nc(-c2ccc(F)cc2)cs1 4.29%
CC(C)(C)OC(=O)NCCOCCOCCOc1ccc(-n2ncc3c2CCCC3NC(=O)c2ccccn2)cc1 (centres undefined) -35.4%
O=C(NC1CCCc2c1cnn2-c1ccc(F)cc1F)c1c(F)cccc1Cl (centres undefined) 0%
CN(C)CC(=O)NC1CCCc2c1cnn2-c1ccc(F)cc1F (centres undefined) 5.26%
O=C(NC1CCCc2c1cnn2-c1ccc(F)cc1F)c1cnsn1 (centres undefined) -14.3%
CCOC(=O)C1CCN(C(=O)C(C)(C)NC(=O)Nc2cccc(-c3csc(C)n3)c2)CC1 -30.2%
CCn1c(C(=O)NCCc2ccc(OC)cc2)cc2sccc21 -5.26%
O=C(Cc1cccs1)Nc1nc(-c2ccc3c(c2)CCC3)cs1 12.9%
O=C(NC1CCCc2c1cnn2-c1ccc(F)cc1F)c1cnon1 (centres undefined) -39.5%

Potency, active:
COc1ccc(CCNC(=O)c2cc3sccc3n2Cc2ccc(Cl)cc2)cc1OC 30.7 nM
COc1ccc(CCNC(=O)c2cc3sccc3n2Cc2ccc(F)cc2)cc1OC 3150 nM

Reference: PubChem BioAssay AID504434 (National Center for Advancing Translational Sciences (NCATS), 2011)
